This is a sample that favours compounds with a hit; in the whole collection about 3.9% have one here.
PK Bst = modulators of Bacillus stearothermophilus pyruvate kinase | AID 361 | 1.2% of 51,000 active | Potency, µM | purified pyruvate kinase, luminescence ATP production; ribose 5-phosphate activator present at AC10; in the data active = potency below about 11 µM; inconclusive = mostly about 12 µM to 25 µM;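 the screen sought inhibitors and activators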
Luciferase inh = inhibitors of firefly luciferase | P08659 | purified firefly luciferase, luminescence, 8 min | Potency, µM (top dose mostly 57.1 µM), usual class: inhibitors | 2.2% of 72,000 active; also: nearly all actives have a fitted effect of over 40% in size
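Here, luciferase activity is measured as luminescence following an 8 min room-temperature reaction at 10 uM ATP, pH 7.2. Every library sample is titrated.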
GBA activity = human lysosomal glucosylceramidase modulation | purified enzyme, resorufin glucoside fluorescence (screen aimed at inhibitors), 20 min | Potency, µM | 1.1% of 48,000 active | AID 360; in the data active = potency below about 15 µM; inconclusive = mostly about 16 µM to 33 µM;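 also: the screen sought inhibitors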
Target sequence (P04062 whole entry, looked up): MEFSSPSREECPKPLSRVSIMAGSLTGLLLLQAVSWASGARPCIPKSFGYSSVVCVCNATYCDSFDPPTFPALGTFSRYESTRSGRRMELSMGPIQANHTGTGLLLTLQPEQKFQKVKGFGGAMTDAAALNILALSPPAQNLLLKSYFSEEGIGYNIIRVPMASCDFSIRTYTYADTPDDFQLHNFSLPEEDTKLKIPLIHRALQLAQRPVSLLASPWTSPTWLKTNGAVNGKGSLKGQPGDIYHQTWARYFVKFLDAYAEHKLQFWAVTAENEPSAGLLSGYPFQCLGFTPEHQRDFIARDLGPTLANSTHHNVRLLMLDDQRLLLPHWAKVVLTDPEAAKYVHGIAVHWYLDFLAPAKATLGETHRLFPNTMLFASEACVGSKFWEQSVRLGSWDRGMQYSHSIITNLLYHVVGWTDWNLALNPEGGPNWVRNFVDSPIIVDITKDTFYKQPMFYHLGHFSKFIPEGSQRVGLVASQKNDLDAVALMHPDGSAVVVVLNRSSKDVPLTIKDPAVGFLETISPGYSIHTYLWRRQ
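Wild-type enzyme at 0.2 nM final in 50mM citric acid/KH2PO4, 10mM sodium taurocholate, 0.01% tween-20, pH 5.9, with resorufin beta-D-glucopyranoside at 30 uM final. Compounds titrated, 20 min at RT, red fluorescence read; AC50 from titration.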
ERK AVP inh = vasopressin-driven ERK pathway inhibition | HEK293-V1b, vasopressin-stimulated pERK AlphaScreen | Potency, µM (top dose mostly 57.5 µM), hits mostly inhibitors | 0.99% of 72,000 active; also: nearly all actives have a fitted effect of over 55% in size
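Phosphorylated ERK1/2 detected via AlphaScreen bead proximity in lysates of V1b-expressing HEK293 cells given 25 nM vasopressin for 5 min after 30 min compound exposure (37 °C). AC50 from Hill equation; basal DMSO 0%, vasopressin 100%.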
A number is an active result; i = inactive; ? = inconclusive; nt = no result shown; [ ] = dose if it differs, or a comment. Unless noted, calls follow the shape of the dose curve; as a rule, active = well fitted curve in the direction sought with a large enough effect; inconclusive = small, poorly fitted or top-dose-only effect, or another doubt; inactive = no such curve, though single readings can be large; an effect the other way counts as inactive or inconclusive.

SMILES	PK Bst	Luciferase inh	GBA activity	ERK AVP inh
CC(=O)c1ccc(NC(=O)C2CCN(S(=O)(=O)c3cccc4cccnc34)CC2)cc1	nt	i	nt	i
COCCn1c(C)cc(C(=O)CSc2nc3ccccc3o2)c1C	nt	7.94µM	i	i
Cc1occc1C(=O)Nc1ccc2c(c1)CCC2	nt	25µM	i	i
COc1ccc(-c2cc(C(=O)OCC(=O)N(C)C)c3ccccc3n2)cc1	9.8	20µM	i	?
O=C(c1cc2ccccc2oc1=O)N1CCN(c2ccc(N3CCOCC3)nn2)CC1	nt	15.8µM	nt	i
N#CC1=C(SCC(=O)c2cc3ccccc3oc2=O)NC(=O)C(C#N)C12CCCC2 (centres undefined)	i	i	?	25µM
CCOCCOC(=O)COc1ccc(N2C(=O)c3ccccc3C2=O)cc1	nt	15.8µM	nt	i
c1ccc(Nc2nc(-c3cccs3)cs2)nc1	3.56	5.01µM	i	i
O=C(NC1CCCC1)C(c1cccs1)N(Cc1ccco1)C(=O)Cn1nnc(-c2cccs2)n1 (centres undefined)	i	i	11	i
CC(C)NC[C@H]1CCc2cc(CO)c([N+](=O)[O-])cc2N1	nt	i	nt	i
O=C(O)CC1(C(=O)O)CCCCC1	nt	i[11.4 µM]	nt	i[11.5 µM]
CCOC(=O)c1sc(SCC(=O)Nc2ccc(N(C)C)cc2)nc1N	i	13µM	i	?
COc1ccc(O[C@H]2C=C[C@@H](c3ccccc3)O[C@H]2COC(=O)CC/C(C)=N\OC[C@@H](O)COCc2ccco2)cc1	nt	i[11.4 µM]	nt	i[11.5 µM]
CC(=O)Nc1cccc(Cn2cccn2)c1	i	i	i	i
CC1(C)Cc2nc3sc4c(SCC(=O)NCc5ccco5)ncnc4c3cc2CO1	i	5.01µM	i	?
COC(=O)c1ccccc1NC(=O)Nc1nnc(N2CCCCC2C)s1 (centres undefined)	nt	i	nt	i
Cc1cc(NC(=O)CSc2nc3c(c(=O)n2-c2ccc(Cl)cc2)SCC3)no1	i	i	14	i
COc1c(-c2coc3cc4c(cc3c2=O)CC(OC(C)=O)C(C)(C)O4)ccc2c1C=CC(C)(C)O2 (centres undefined)	nt	nt	nt	16µM
CCOC(=O)c1cnc(-n2nc(C)cc2C)nc1N(C)C	11	13µM	i	i
CCC/C=C(\CCC)C(NC(=O)c1ccco1)c1ccc(C(=O)OC)cc1 (centres undefined)	nt	nt	nt	i
Cc1ccc(CNC(=O)CS(=O)Cc2nc(-c3ccccc3C)oc2C)cc1 (centres undefined)	nt	i	nt	i
COC(=O)c1sc2nc3c(cc2c1N)COC(C)(C)C3	nt	12.6µM	nt	i
Cc1nnc(SCc2nnc(-c3ccc(Cl)cc3)o2)n1-c1ccccc1	7.5	i	i	i
c1ccc2c(N3CCCC3)nc(-c3ccncc3)nc2c1	i	i	i	i
O=C(O)c1[nH]c(=O)[nH]c(=O)c1CN1CCCCC1	nt	i[11.4 µM]	nt	i[11.5 µM]
SMILES	PK Bst	Luciferase inh	GBA activity	ERK AVP inh
CC(C)(N)C(=O)N[C@@H]1C(=O)N2[C@@H]1SC(C)(C)[C@H]2C(=O)O	nt	i[11.4 µM]	nt	i[11.5 µM]
CC1CCc2nc(NC(=O)c3ccco3)sc2C1 (centres undefined)	1.2	2µM	i	i
O=S(=O)(c1ccccc1)N1CCC2(CCN(c3ccc(-c4ccccc4)cc3)CC2)CC1	nt	i[11.4 µM]	nt	i
Nc1nc(-c2ccc3c(c2)CCCC3)cs1	?	13µM	i	i
COc1ccc(-c2cn3cc(C)ccc3n2)cc1OC	1.76	2.51µM	nt	?
CCCC[C@@H]1C[C@H]1C(NC(=O)c1cccnc1)c1ccc(-c2ccccc2)cc1 (some centres undefined)	nt	nt	nt	i
CCCCN(C)C(=O)CCC(=O)Nc1ccc2nc(N3CCOCC3)cc(C)c2c1	i	i	0.71	i
CCNc1ncc2nc(-c3cccc(C#N)c3)c(=O)n(C)c2n1	nt	i[11.4 µM]	nt	i
CO[C@H]1COC(=O)[C@H]2CCCN2C(=O)[C@@H](C)COC(=O)C/C=C\[C@@H]1C	nt	i[11.4 µM]	nt	i[11.5 µM]
CN(C(=O)CCCOc1ccc2[nH]c(=O)ccc2c1)C1CCCCC1	nt	i	nt	i
Cc1ccc(CNc2ccc(N3CCOCC3)cc2)s1	i	13µM	i	i
COc1cc2ccccc2cc1C(=O)Nc1ccc(N2CCN(C)CC2)cc1	11	10µM	i	?
COc1cccc(-c2nnc(Nc3nc4c(F)cccc4s3)o2)c1	i	12.6µM	i	i
O=C(COc1ccc(F)cc1Br)N1CCc2ccccc21	i	7.94µM	i	i
O=C(O)CCCc1ccc2ccc3ccccc3c2c1	nt	i[11.4 µM]	nt	i[11.5 µM]
COc1ccc(OC)c2sc(N3CCN(c4ccccc4)CC3)nc12	?	25µM	i	i
O=C(Nc1ccc(C(=O)Oc2ccccc2)c(O)c1)c1ccco1	i	25µM	i	?
Cc1cc(N2CCN(C)CC2)nc2ccc(NC(=O)c3ccc4c(c3)OCO4)cc12	nt	25µM	1.1	13µM
COCCn1c(C)cc(C(=O)CSc2nnc3ccccn23)c1C	nt	10µM	nt	i
COc1ccccc1C(=O)NCCn1cc(SCC(=O)Nc2nnc(C)s2)c2ccccc21	i	i	6.2	i
O=C1C(C=Nc2ccccc2O)=C(O)c2ccccc21	7.3	7.9µM	i	?
Clc1cccc2sc(N3CCCC3)nc12	i	i	i	i
O=C(Nc1cccc(C(F)(F)F)c1)c1cc(-c2cccs2)on1	i	i	4.85	i
Cc1ncoc1C(=O)Nc1ccc2c(c1)OCCO2	nt	20µM	i	i
c1ccc(Nc2ncnc3c2oc2ccccc23)cc1	5.4	i	i	i
SMILES	PK Bst	Luciferase inh	GBA activity	ERK AVP inh
Cc1cccc(CN2CCN([C@@H](c3ccccc3)c3ccc(Cl)cc3)CC2)c1	nt	i	nt	i
Cc1ccccc1-c1nnc(-c2ccc(Br)cc2)o1	4.4	i	i	i
CN(C)c1ccc(/C(=N\O)C(F)(F)F)cc1	nt	i	nt	i
CSc1nnc2n(-c3ccccc3)c(=O)c3c4c(sc3n12)CCC4	2.8	i	i	i
c1c2c(cc3sc(N4CCCCC4)nc13)OCO2	6.18	6.31µM	i	i
CCN1CCN(c2cc(C)c3cc(NC(=O)Cc4ccc(OC)c(OC)c4)ccc3n2)CC1	nt	i	nt	?
O=C(Nc1nc(-c2ccccc2)ns1)c1cccs1	i	i	i	i
Clc1ccc2oc(-c3ccccn3)nc2c1	?	15.8µM	i	i
O=C(O)CCNCC(=O)O	nt	i[11.4 µM]	nt	i[11.5 µM]
CC1CCc2nc(NC(=O)C3CCCO3)sc2C1 (centres undefined)	i	13µM	i	i
Cc1cc(C(=O)Nc2cccc(O)c2)c(C)o1	i	i	i	i
O=C(c1ncn[nH]1)N1CCN(c2nc(-c3ccccc3)cs2)CC1	nt	i	i	?
COc1cc(OC)c(OC)cc1CNc1cc(C)ccc1OC	nt	i	nt	25µM
CCc1nnc(NC(=O)c2ccc(OC)cc2OC)s1	nt	7.9µM	nt	i
O=C(c1cccc(F)c1)N1CCc2ccccc21	nt	i	nt	i
O=C(C1CCN(S(=O)(=O)c2ccc3ccccc3c2)CC1)N1CCN(c2ncccn2)CC1	i	i	i	25µM
Cc1noc(C)c1-c1nc(NCc2ccccc2)c2ccccc2n1	nt	i[2.29 µM]	nt	i
COC(=O)NC(c1cccc(C)c1)[C@]1(C(C)=O)CCCC1=O (some centres undefined)	nt	nt	nt	i[11.5 µM]
N#Cc1cccc(-c2nc(Nc3ccncc3)c3ccccc3n2)c1	nt	i[2.29 µM]	nt	i

From PubChem BioAssay
